Measured potencies and affinities stand elsewhere. Unmarked numbers belong to inactive results. Active and inactive are the calls of the source.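 The calls were made as follows: active = compounds lowering HepG2 cell ATP luminescence with a fitted half-maximal concentration at most twice the top tested dose; inconclusive = flat fit with 30 to 70 percent signal loss, or poor fit; inactive = the rest.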
experiment: liver cell line viability loss – HepG2, luminescence plate reader, powder samples, set 2, cytotoxicity control, dose response (AID 651860); details: CellTiter-Glo ATP luminescence, 48 h; series mostly up to 26 µM; activity change, negative = cytotoxic: at the top concentration

Row | SMILES | activity change, negative = cytotoxic | outcome
1 | CCOC(=O)C(C(=O)OCC)c1cc(CN2C(=O)c3ccccc3C2=O)c2ccccc2n1 | 7.52% | –
2 | COc1ccccc1CCNC(=O)[C@@H]1c2ccccc2CCN1C(=O)C1CCCCC1C(=O)O (some centres undefined) | – | inactive
3 | Cc1ccc(S(=O)(=O)Nc2cc(C(C(=O)OC(C)C)C(=O)C(F)(F)F)c(O)c3ccccc23)c(C)c1 (centres undefined) | -11.9% | –
4 | O=S(=O)(Nc1nc(NCC2CCCCC2)nc2ccccc12)c1ccccc1 | 14% | –
5 | O=C(O)CCCC(=O)N1CCc2ccccc2C1CN1C(=O)c2ccccc2C1=O (centres undefined) | -4.83% | –
6 | O=C1c2ccccc2C(=O)N1CC1=NCCc2ccccc21 | -3.12% | –
7 | O=C(O)C1CCCCC1C(=O)NCC1c2ccccc2CCN1C(=O)Cc1ccccc1 (centres undefined) | 7.56% | –
8 | Cc1ccc(S(=O)(=O)NC(=O)[C@@H]2c3ccccc3CCN2C(=O)[C@@H]2CCCC[C@@H]2C(=O)O)cc1 | – | inactive
9 | COC(=O)C1CCCCC1C(=O)N1CCc2ccccc2C1CN1C(=O)c2ccccc2C1=O (centres undefined) | -1.95% | –
10 | COC(=O)[C@@H]1CCCC[C@@H]1C(=O)N1CCc2ccccc2[C@H]1CN1C(=O)c2ccccc2C1=O | -4.15% | –
11 | CCOC(=O)Cc1nc(NS(=O)(=O)c2c(C)cc(C)cc2C)c2ccccc2n1 | 2.6% | –
12 | CC(=O)Nc1cc(NS(=O)(=O)c2c(C)cc(C)cc2C)c2ccccc2c1O | 7.31% | –
13 | O=C(O)C1CCCCC1C(=O)N1CCc2ccccc2C1c1ccccc1 (centres undefined) | -2.51% | –
14 | O=C1c2ccccc2C(=O)N1C[C@@H]1c2ccccc2CCN1C(=O)C1CCCCC1 | -16.3% | –
15 | CCOC(=O)C(C(=O)OCC)c1nc(NS(=O)(=O)c2c(C)cc(C)cc2C)c2ccccc2n1 | 2.58% | –
16 | Cc1ccc(S(=O)(=O)NNc2nc(N3CC(O)CC3C(=O)O)nc3ccccc23)cc1 (centres undefined) | -7.49% | –
17 | Cc1ccc(S(=O)(=O)NNc2nc(C(C(=O)OC(C)C)C(=O)C(F)(F)F)nc3ccccc23)cc1 (centres undefined) | -2.36% | –

Row | SMILES | activity change, negative = cytotoxic | outcome
18 | CCOC(=O)C(C(=O)OCC)c1cc(CNS(=O)(=O)c2ccc(C)cc2C)c2ccccc2n1 | -9.04% | –
19 | C=CC(=O)NC[C@@H]1c2ccccc2CCN1C(=O)[C@@H]1CCCC[C@@H]1C(=O)O | 9.58% [at 12 µM] | –
20 | O=C(NCCCN1CCOCC1)c1ccccc1C(=O)NC[C@@H]1c2ccccc2CCN1C(=O)C1CCCCC1C(=O)O (some centres undefined) | -16.8% | –
21 | COC(=O)C(C(=O)OC)c1cc(NS(=O)(=O)c2c(C)cc(C)cc2C)c2ccccc2c1O | -3.99% | –
22 | C[C@H](NC(=O)C1CCCC[C@H]1C(=O)O)c1ccccc1 (mixture of isomers) | -5.04% | –
23 | O=C(O)C1CCCCC1C(=O)N1CCc2ccccc2C1CN1C(=O)[C@H]2CCCC[C@H]2C1=O (some centres undefined) | 11.5% | –
24 | O=C(O)Cc1ccccc1C(=O)N1CCc2ccccc2[C@H]1CN1C(=O)c2ccccc2C1=O | -3.12% | –
25 | COC(=O)[C@H]1CCCC[C@H]1C(=O)N1CCc2ccccc2[C@H]1CN1C(=O)c2ccccc2C1=O | 7.57% | –
26 | CC(C)OC(=O)C(C(=O)C(F)(F)F)c1cc(NS(=O)(=O)c2ccccc2)c2ccccc2c1O (centres undefined) | -11.9% | –
27 | O=C(O)C1CCCCC1C(=O)N1CCc2ccccc2C1CN1Cc2ccccc2C1=O (centres undefined) | -6.56% | –
28 | Cc1cc(C)c(S(=O)(=O)Nc2nc(NCCO)nc3ccccc23)c(C)c1 | -0.961% | –
29 | COC(=O)[C@@H]1CCCC[C@@H]1C(=O)N1CCc2ccccc2[C@@H]1CN1C(=O)c2ccccc2C1=O | -17.5% | –
30 | O=C(O)C1CCCCC1C(=O)N1CCc2ccccc2[C@H]1C(=O)NC12CC3CC(CC(C3)C1)C2 (some centres undefined) | -5.48% | –
31 | Cc1ccc(S(=O)(=O)NC[C@@H]2c3ccccc3CCN2C(=O)[C@@H]2CCCC[C@@H]2C(=O)O)c(C)c1 | 7.93% | –
32 | O=C(NC[C@@H]1c2ccccc2CCN1C(=O)[C@@H]1CCCC[C@@H]1C(=O)O)c1ccc(CN2CCOCC2)cc1 | -12.1% | –
33 | O=C(NC[C@@H]1c2ccccc2CCN1C(=O)[C@@H]1CCCC[C@@H]1C(=O)O)c1ccccc1CO | -0.395% | –
34 | O=C(NC[C@@H]1c2ccccc2CCN1C(=O)[C@@H]1CCCC[C@@H]1C(=O)O)c1ccccc1 | -9.07% | –
